High-throughput results from PubChem.
The list is not random: actives were taken first. Their share in the collection is about 6.5%.
MARV entry inh: inhibitors of Marburg virus binding or cell entry; Marburg virus pseudotyped entry inhibition, cell reporter; Potency, µM (highest dose often 37.8 µM), hits mostly inhibitors; hit rate 1.8% among 300,000; calls by dose curve; tested in HEK293 cells
HCMV inh: blocks human cytomegalovirus replication. hit rate 4.5% among 410,000. HFF cells, HCMV-luciferase reporter, 72 h; stronger effect = lower value. activity change, negative = inhibition, % at 57.5 µM; in the data active means activity change below about -60%; inconclusive means no clear call, values can overlap the other calls; inactive means above about -39%
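Cell-based, HFFs, 1000 cells/well, 16 h 37C; cpds in DMSO + HCMV-luc, MOI 1 PFU/cell; 72 h 37C; OneGlo luminescence after 5 min RT; norm. to buffer vs Salinomycin 10uM.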
Vaccinia Venus: inhibitors of vaccinia virus (Venus reporter). hit rate 0.46% among 330,000. AID 720580. Potency, µM (series often up to 36.5 µM), hits mostly inhibitors. Vaccinia virus Venus reporter expression, fluorescence; calls by dose curve; tested in A549 cells; further: nearly all actives have a fitted effect of over 30% in size
LASV entry inh: Lassa virus entry inhibition; hit rate 1.2% among 300,000; Lassa virus pseudotype entry inhibition, cell reporter; Potency, µM (top dose mostly 37.9 µM), most hits filed as inhibitors; calls by dose curve; tested in HEK293 cells; further: nearly all actives have a fitted effect of over 50% in size
FMDV inh: foot and mouth disease virus antiviral activity. FMDV antiviral cell-based qHTS. Potency, µM (top dose mostly 57.9 µM), hits mostly inhibitors. hit rate 1.2% among 410,000. AID 1159524; calls by dose curve; tested in HEK293T cells; further: read-out not given here; nearly all actives have a fitted effect of over 45% in size
VACV mCherry inh: inhibitors of vaccinia virus infection (mCherry reporter signal) | Vaccinia virus mCherry reporter infection, fluorescence | Potency, µM (titrated, usually from 36.5 µM), most hits filed as inhibitors | hit rate 0.63% among 310,000 | AID 720579; calls by dose curve; tested in A549 cells; further: nearly all actives have a fitted effect of over 35% in size
Numbers stand for hits; n = inactive; u = inconclusive; x = not tested or not shown; + = active, no number; ! = not confirmed by another sample; [ ] = remark or other dose.

SMILES	MARV entry inh	HCMV inh	Vaccinia Venus	LASV entry inh	FMDV inh	VACV mCherry inh
CCOc1ccccc1C(=O)Nc1cc2c(cc1N1CCOCC1)n(C)c(=O)n2C	n	-112	n	n	n	n
N#CCC(=O)N/N=C/c1cc(-c2ccccc2)n(-c2ccc(Cl)cc2)c1-c1ccccc1	u	u	n	u	25.1µM	n
CCOc1ccc(OCc2cccc(C(=O)Nc3ccc(CN4CCCCC4)cc3)c2)cc1	6.51µM	n	u	u	n	u
CCO[C@@H]1OC(C(=O)Nc2ccccc2)=C[C@H](c2ccc(Br)cc2)[C@H]1CCCO	x	n	n	x	n	n
COc1ccc(-c2csc(C(C)(O)c3ccc(F)c(F)c3)n2)cc1 (stereo unspecified)	x	-63.5	u	x	n	n
COc1ccc(N2CCN(C(CNC(=O)C(=O)NCc3cccnc3)c3cccnc3)CC2)cc1 (stereo unspecified)	x	n	n	n	n	n
CCOC(=O)C1CCN(C(=O)C2CCN(c3nnc(C)c4c(C)n(-c5ccccc5)nc34)CC2)CC1	x	n	n	u	n	n
O=C1CC(c2nc3ccccc3n2CCCCOc2ccccc2)CN1c1ccccc1Cl (stereo unspecified)	n	n	n	u	n	n
CC(C)(C)C(=O)N1CCc2cc(-c3csc(N)n3)ccc21	u	u	n	2µM	n	u
CC(=O)c1cccc(NC(=O)c2ccc(-c3ccccc3[N+](=O)[O-])o2)c1	4.61µM	n	n	u	n	n
C=CCCN1C(=O)NC(c2ccccc2)C(C(=O)OC)=C1C (stereo unspecified)	n	x	x	x	x	x
COc1ccccc1OCCCn1cc(C(=O)c2ccco2)c2ccccc21	n	n	x	u	n	x
CC(=O)Nc1nnc(-c2ccc3c(c2)CCCC3)o1	x	n	n	x	n	n
COc1ccc(CCNC(=O)c2ccc3c(c2)CCN3S(C)(=O)=O)cc1	n	n	n	n	n	n
CCOc1ccccc1CNS(=O)(=O)c1cc(-c2onc(C)c2C)ccc1OC	x	+	n	n	n	n
Cc1cc(/C=N/n2c(COc3ccccc3C)nc3ccccc3c2=O)c(O)c([N+](=O)[O-])c1	n	-92	x	x	n	x
CC(C)(C)c1ccc(C2Sc3ccccc3NC3=C2C(=O)c2ccccc23)cc1 (stereo unspecified)	x	-104	n	u	u	n
CN1C(=O)C(C2(O)C(=O)N(Cc3ccccc3)c3cc(F)ccc32)c2ccccc21 (stereo unspecified)	x	n	x	x	x	x
CC(=O)c1c(C)[nH]c(-c2ccccc2)nc1=S	n	n	n[7.34 µM]	n	n	n[7.34 µM]
Cc1ccc(CCC(=O)Nc2cc(Cl)ccc2Cl)o1	n	-97	n	n	n	n
CCOc1ccc(N(CC(=O)Nc2ccccc2CC)S(=O)(=O)c2c(C)noc2C)cc1	u	-90.7	u	n	n	n
O=C(Nc1ccccc1)C1CC(=O)N(C2CCCCC2)C1 (stereo unspecified)	n	n	n	n	n	x
Cn1c(=O)c2c(nc(NCc3ccccc3)n2Cc2ccc(Cl)c(Cl)c2)n(C)c1=O	u	-76	u	u	u	u
CCN(CC)c1nc(OCCNC(=O)Nc2ccccc2)nc(N(CC)CC)n1	u	n	11µM	u	n	x
CN(Cc1cccs1)c1ncnc2sccc12	n	-78	x	n	u	x
SMILES	MARV entry inh	HCMV inh	Vaccinia Venus	LASV entry inh	FMDV inh	VACV mCherry inh
COc1ccccc1N(C)S(=O)(=O)c1ccc(C(=O)Nc2cc(OC)c(OC)c(OC)c2)cc1	x	n	x	x	u	x
Cn1cnc([N+](=O)[O-])c1S(=O)(=O)Nc1ccccc1	n	n	n	n	22µM	n
Cc1cc(C)c(NC(=O)CSc2nc3ccccc3nc2N2CCCCC2)c(C)c1	n	n	n	n	n	n
COc1ccc(OC)c(C2CC(=O)c3c([nH]c(C(=O)OCc4ccc(C)cc4)c3C)C2)c1 (stereo unspecified)	u	n	n[7.34 µM]	n	n	n[7.34 µM]
O=C(CCCCCn1c(=S)[nH]c2ccc(N3CCOCC3)cc2c1=O)NC1CCN(Cc2ccccc2)CC1	u	u	n	n	u	n
CCS(=O)(=O)c1nnnn1-c1ccccc1S(C)(=O)=O	u	-93	u	n	40µM	u
Oc1ccccc1/C=N/Nc1cc(N2CCCC2)nc(N2CCCC2)n1	2.31µM	n	u	u	n	u
COc1cccc(C(C2=C(O)CC(C)(C)CC2=O)C2C(=O)CC(C)(C)CC2=O)c1 (stereo unspecified)	n	-65	n	u	n	n
CC(C)CNC(=S)N1CCC(C(=O)c2ccc3c(c2)OCCO3)CC1	x	-63.3	x	x	n	x
Cn1c(=O)c(=O)n(C)c2cc(N3CCCCC3)c(NS(=O)(=O)c3ccc([N+](=O)[O-])cc3)cc21	x	+	n[7.34 µM]	x	n	n[7.34 µM]
CCOC(=O)c1c(NC(=O)C(C)Sc2cn(CCNC(=O)c3ccccc3OC)c3ccccc23)sc2c1CCC2 (stereo unspecified)	u	n	n	u	n	n
Cc1cc(NC(=O)CSc2nc(CCC3CCCC3)nc3ccccc23)no1	n	u	x	n	u	x
CCn1cc(C(=O)NCc2ccccc2)c(=O)c2cc(S(=O)(=O)N3CCCCCC3)ccc21	n	n	n	u	n	u
COCCNCc1nc2sc(C)c(-c3ccccc3)c2c(=O)[nH]1	n	-101	n	n	n	n
COc1ccc(-n2c(-c3ccc(Br)cc3)c[n+]3c2CCCCC3)cc1	u	-87	n	u	n	n
COc1ccc(/C=N/NC(=O)CCn2cnc(-c3ccccc3)c2-c2ccccc2)cc1	18µM	-83	x	2.3µM	u	x
C#CCN1C(=O)CC[C@@]23C1=NC(C(=O)OC)=C(C(=O)OC)[C@@H]2N(Cc1ccccc1)c1ccccc13	n	x	x	x	x	x
OCc1cnc(SCc2ccccc2)n1Cc1ccccc1	n	-64.0	n	n	n	n
Cc1nc2nc(SCC(=O)NC(C)c3ccccc3)nn2c(C)c1Cc1c(F)cccc1Cl (stereo unspecified)	n	n	n	u	n	n
O=C(/C=C/c1ccc(Cl)cc1)NC1CCS(=O)(=O)C1 (stereo unspecified)	n	u	n	n	n	n
COc1cccc(CNC(=O)Cc2ccc(NC(=O)N3CCSc4ncccc43)cc2)c1OC	x	n	n	n	n	n
O=[N+]([O-])c1ccc2c(c1)C(=Nc1ccccc1)c1ccccc1-2	u	-92.3	n	u	n	n
COc1ccc(-c2[nH][nH]c(=O)c2NC(=O)c2ccccn2)cc1	x	n	n	x	n	n
CC(C)c1ccc(OCCCN2CCC(C(O)(c3ccccc3)c3ccccc3)CC2)cc1	x	-99	x	x	x	x
CCN(CC)S(=O)(=O)c1ccc(NC(=O)c2ccc(N3CCCC3=O)cc2)cc1	u	-76.5	n	u	u	n
SMILES	MARV entry inh	HCMV inh	Vaccinia Venus	LASV entry inh	FMDV inh	VACV mCherry inh
Cc1cnc(SCc2ccccn2)nc1C1CCCN(C(=O)c2ccc3c(c2)OCO3)C1 (stereo unspecified)	x	x	n	x	n	n
COc1ccc(-n2c(-c3ccc(Br)cc3)nc(=S)c3c2CCCC3)cc1	n	n	n	n	n	n
COc1ccc(-n2c(-c3ccccc3)cc3c2CCCC3=O)cc1	u	n	n	u	n	u
CCc1ccc(/C=C/c2c[nH]c3ccccc23)[n+](CC)c1	u	-97	n	13µM	u	n
O=c1c2oc3ccccc3c2n(Cc2ccccc2F)c(=O)n1Cc1ccc2c(c1)OCO2	x	n	n	n	n	n
COc1ccc(CCNc2nc3c(c(=O)n(C)c(=O)n3C)n2Cc2ccc(F)cc2)cc1OC	6.3µM	-90	n	u	16µM	u
